Experimental data published in PubChem BioAssay (EPA / NIEHS).
Records with an inconclusive call do not appear. Active and inactive are the calls of the source. The calls were made as follows, unless noted: active = hit-call score of the fitted dose curve at least 0.9, where 1 is the maximum; inconclusive = response in the unintended direction; inactive = score below 0.9.

Key:
[1] = read-out: Broad substrate specificity ATP-binding cassette transporter ABCG2 (Homo sapiens) (UniProt Q9UNQ0); experiment: CLD_ABCG2_6hr: CellzDirect (CLD) Gene Expression Assay for ABC Transporter (ABCG2) at 6 hours (AID 2283660)
Summary of the method: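 Primary human hepatocytes dosed daily with chemicals at multiple concentrations (0.2% DMSO vehicle), harvested 6 h after dosing. ABCG2 mRNA induction read by quantitative nuclease protection assay (qNPA) chemiluminescence; gain of signal fitted against DMSO baseline.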

[2] = read-out: xenobiotic metabolism (CYP1A1), CYP1A1 (gene 1543); experiment: CLD_CYP1A1_6hr: CellzDirect (CLD) Gene Expression Assay for xenobiotic metabolism (CYP1A1) at 6 hours (AID 2283661);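 as to AC50: potency for transcript induction above DMSO vehicle baseline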
Summary of the method: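 Primary human hepatocytes from two donors, compound versus 0.2% DMSO vehicle. CYP1A1 mRNA measured 6 h after dosing by quantitative nuclease protection assay with chemiluminescent read-out; induction fitted relative to DMSO, cytotoxicity flagged by microscopy.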

[3] = read-out: xenobiotic metabolism (CYP1A2), CYP1A2 (gene 1544); experiment: CLD_CYP1A2_6hr: CellzDirect (CLD) Gene Expression Assay for xenobiotic metabolism (CYP1A2) at 6 hours (AID 2283663);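 as to AC50: potency is for induction meaning a rise in mRNA above DMSO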
Summary of the method: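 Primary human hepatocytes from two donor preparations, dosed daily with multiple concentrations in 0.2% DMSO and harvested at 6 h. CYP1A2 mRNA induction measured by chemiluminescent qNPA, gain of signal fitted against DMSO; cytotoxicity flagged morphologically.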

[4] = Tanguay_ZF_120hpf_TR_legacy: (Legacy) Oregon State University Tanguay Lab 120 Hour Post-fertilization zebrafish Assay for Touch Response (AID 2283667)
Summary of the method: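 5D WT embryos; static exposure to 120 hpf, 28C, sealed/dark; DMSO 0.64% v/v final. TR scored present/absent; dead embryos excluded. Pos ctrl 5uM trimethyltin chloride.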

[5] = read-out: organic anion transporter (SLCO1B1), SLCO1B1 (gene 10599); experiment: CLD_SLCO1B1_6hr: CellzDirect (CLD) Gene Expression Assay for organic anion transporter (SLCO1B1) at 6 hours (AID 2283668);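 also: active means mRNA induction above DMSO baseline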
Summary of the method: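 Primary human hepatocytes dosed daily with test chemicals (multiple concentrations) in 0.2% DMSO vehicle; harvested at 6 h. SLCO1B1 mRNA quantified by qNPA chemiluminescence, fitted as gain-of-signal versus DMSO; cytotoxicity from phase-contrast morphology flagged alongside.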

[6] = read-out: sulfotransferase (SULT2A), SULT2A1 (gene 6822); experiment: CLD_SULT2A_6hr: CellzDirect (CLD) Gene Expression Assay for sulfotransferase (SULT2A) at 6 hours (AID 2283669);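 also: hits raise transcript level above the DMSO vehicle baseline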
Summary of the method: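 Primary human hepatocytes from two donor preparations were dosed daily with chemicals or 0.2% DMSO and harvested at 6 h. Transcript induction read by qNPA chemiluminescence, fitted for gain of signal relative to DMSO; morphology-based cytotoxicity annotated.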

[7] = read-out: ABC Transporter (ABCB11), ABCB11 (gene 8647); experiment: CLD_ABCB11_6hr: CellzDirect (CLD) Gene Expression Assay for ABC Transporter (ABCB11) at 6 hours (AID 2283675);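 also: hits raise ABCB11 mRNA level so AC50 marks induction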
Summary of the method: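 Human primary hepatocytes (two donor preparations) given fresh chemical daily at multiple concentrations, vehicle 0.2% DMSO. ABCB11 mRNA induction measured 6 h after dosing by qNPA chemiluminescence versus DMSO; cytotoxicity annotated from morphology.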

[8] = CLD_ACTIN_6hr: CellzDirect (CLD) Gene Expression Assay for Baseline Control (Actin) at 6 hours (AID 2283676);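 also: active means increased actin mRNA relative to DMSO vehicle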
Summary of the method: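 Primary human hepatocytes dosed with fresh chemical solutions (vehicle 0.2% DMSO), harvested at 6 h. Actin mRNA quantified by quantitative nuclease protection assay with chemiluminescent read-out, as background control relative to DMSO.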

[9] = read-out: Cytochrome P450 2B6 (Homo sapiens) (UniProt P20813); experiment: CLD_CYP2B6_6hr: CellzDirect (CLD) Gene Expression Assay for xenobiotic metabolism (CYP2B6) at 6 hours (AID 2283677);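 also: actives raise CYP2B6 transcript above DMSO baseline so AC50 marks an inducer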
Summary of the method: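 Primary human hepatocytes dosed with chemicals at multiple concentrations, vehicle 0.2% DMSO; CYP2B6 mRNA induction measured 6 h after dosing by quantitative nuclease protection assay with chemiluminescence, gain of signal fitted relative to DMSO.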

[10] = CCTE_Padilla_ZF_144hpf_TERATOSCORE: (Legacy) CCTE's 144 Hour Post-fertilization zebrafish Assay Teratoscore, Padilla Lab (AID 2283679; active = hit-call score of the fitted dose curve at least 0.9, where 1 is the maximum; inactive = score below 0.9;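 as to AC50: zebrafish embryos with chorions exposed by immersion from 6-8 hpf to 5 dpf with daily renewal; teratogenicity score from eye scoring of death hatching and malformations at 144 hpf; higher score means more developmental defects relative to DMSO baseline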)
Summary of the method: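 Larvae scored by eye at 144 hpf for death, hatching and malformations after a day in clean Hanks'. Before that, daily-renewed exposure at 80 uM (0.4% DMSO, 26C) from roughly 6-8 hpf through 5 dpf, 4 embryos per chemical.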

[11] = read-out: Cytochrome P450 3A4 (Homo sapiens) (UniProt P08684); experiment: CLD_CYP3A4_6hr: CellzDirect (CLD) Gene Expression Assay for xenobiotic metabolism (CYP3A4) at 6 hours (AID 2283680)
Summary of the method: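 Primary human hepatocytes (two donor preparations) dosed; CYP3A4 mRNA harvested at 6 h and quantified by qNPA chemiluminescence. Gain of signal fitted against 0.2% DMSO vehicle; cytotoxicity flagged by phase-contrast morphology.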

[12] = read-out: ABC Transporter (ABCB1), ABCB1 (gene 5243); experiment: CLD_ABCB1_6hr: CellzDirect (CLD) Gene Expression Assay for ABC Transporter (ABCB1) at 6 hours (AID 2283659);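 also: hits raise ABCB1 transcript above the DMSO vehicle baseline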
Summary of the method: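 Primary human hepatocytes (two donor preparations) dosed daily for two days with chemicals at multiple concentrations, 0.2% DMSO vehicle; harvested 6 h post-dose. ABCB1 mRNA induction quantified by qNPA chemiluminescence; gain-of-signal fitted versus DMSO.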

[13] = tested on: Thyroperoxidase (TPO), gene 54314; experiment: CCTE_Simmons_AUR_rTPO: CCTE's Amplex UltraRed Assay for Thyroperoxidase (TPO) Inhibition, Simmons Lab (AID 2283662);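 also: potency for loss of signal meaning inhibition of peroxidase activity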
Summary of the method: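 Endpoint is decreased Amplex UltraRed fluorescence after a 30-min, 37C reaction of rat thyroid microsomes with 300 uM H2O2. Eight test concentrations (5 nM–87.5 uM final) in 0.5% DMSO, three biological replicates each.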

[14] = read-out: glucuronosyltransferase (UGT1A1), UGT1A1 (gene 54658); experiment: CLD_UGT1A1_6hr: CellzDirect (CLD) Gene Expression Assay for glucuronosyltransferase (UGT1A1) at 6 hours (AID 2283672)
Summary of the method: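 Primary human hepatocytes from two donor preparations, dosed with fresh solutions in 0.2% DMSO, harvested at 6 h. UGT1A1 mRNA measured by qNPA chemiluminescence; induction fitted upward versus DMSO.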

[15] = read-out: xenobiotic metabolism (CYP1A1), CYP1A1 (gene 1543); experiment: CLD_CYP1A1_24hr: CellzDirect (CLD) Gene Expression Assay for xenobiotic metabolism (CYP1A1) at 24 hours (AID 2283673);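 also: CYP1A1 mRNA level by quantitative nuclease protection with chemiluminescence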
Summary of the method: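 Primary human hepatocytes dosed daily with fresh solutions in 0.2% DMSO vehicle. mRNA measured at 24 h by quantitative nuclease protection assay with chemiluminescence; gain-of-signal fit versus DMSO, with morphology-based cytotoxicity flags.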

[16] = CCTE_Simmons_CellTiterGLO_HEK293T: Viability Assessment in CCTE's Assays for Thyroperoxidase (TPO) Inhibition, Simmons Lab (AID 2283665);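 also: cells exposed to compound for 24 h before readout; actives reduce ATP signal below DMSO vehicle meaning cytotoxicity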
Summary of the method: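 Cytotoxicity counter-screen: human HEK293T cells in low-serum (1% FBS) medium receive test chemical, 5 nM to 87.5 uM final, for 24 h; ATP is quantified by luciferase luminescence.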

Measured: AC50

Chain of Broad substrate specificity ATP-binding cassette transporter ABCG2 (Homo sapiens) (Q9UNQ0 whole entry, looked up): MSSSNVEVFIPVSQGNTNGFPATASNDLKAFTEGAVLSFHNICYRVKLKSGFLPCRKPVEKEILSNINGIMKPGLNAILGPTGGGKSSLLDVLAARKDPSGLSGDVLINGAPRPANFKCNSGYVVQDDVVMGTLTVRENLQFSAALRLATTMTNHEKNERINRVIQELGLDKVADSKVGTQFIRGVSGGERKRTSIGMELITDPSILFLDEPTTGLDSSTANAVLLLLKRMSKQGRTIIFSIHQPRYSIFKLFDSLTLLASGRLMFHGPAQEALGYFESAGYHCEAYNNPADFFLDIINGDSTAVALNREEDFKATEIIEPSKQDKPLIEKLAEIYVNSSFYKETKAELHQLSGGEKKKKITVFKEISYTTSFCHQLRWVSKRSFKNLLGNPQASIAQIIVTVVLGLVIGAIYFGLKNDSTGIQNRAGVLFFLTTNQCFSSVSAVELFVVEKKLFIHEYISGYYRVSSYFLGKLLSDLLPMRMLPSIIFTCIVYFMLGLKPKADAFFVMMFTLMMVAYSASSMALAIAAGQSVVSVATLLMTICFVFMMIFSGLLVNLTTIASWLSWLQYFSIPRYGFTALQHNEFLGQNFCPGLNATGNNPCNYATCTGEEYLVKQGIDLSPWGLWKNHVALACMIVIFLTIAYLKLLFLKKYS
Chain of Cytochrome P450 3A4 (Homo sapiens) (P08684 whole entry, looked up): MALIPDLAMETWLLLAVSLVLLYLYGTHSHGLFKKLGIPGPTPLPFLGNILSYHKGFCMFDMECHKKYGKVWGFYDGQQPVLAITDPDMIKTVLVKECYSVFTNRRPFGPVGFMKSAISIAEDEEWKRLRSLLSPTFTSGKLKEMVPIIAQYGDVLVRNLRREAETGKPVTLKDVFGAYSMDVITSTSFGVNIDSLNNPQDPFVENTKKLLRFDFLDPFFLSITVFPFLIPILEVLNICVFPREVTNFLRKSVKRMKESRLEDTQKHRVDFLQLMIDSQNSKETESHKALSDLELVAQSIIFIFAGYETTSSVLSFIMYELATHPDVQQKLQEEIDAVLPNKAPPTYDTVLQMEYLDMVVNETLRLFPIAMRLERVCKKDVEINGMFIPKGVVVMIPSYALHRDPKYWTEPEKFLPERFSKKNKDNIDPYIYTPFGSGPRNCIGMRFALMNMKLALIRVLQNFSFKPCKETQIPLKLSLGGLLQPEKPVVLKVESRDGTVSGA

COCC(C)N(C(=O)CCl)c1c(C)csc1C (stereo not drawn)
active: [4] 26.3 µM | [9] 6.94 µM | [10] 60.8 µM
not listed: [12] | [13] | [14] | [15] | [16]
inactive: all other assays above

Cc1c(COC(=O)[C@@H]2[C@H](/C=C(\Cl)C(F)(F)F)C2(C)C)cccc1-c1ccccc1
inactive: [12] | [1] | [2] | [4]
active: [10] 0.623 µM | [11] 3.44 µM

COC(=O)NS(=O)(=O)c1ccc(N)cc1
active: [13] 20.2 µM | [14] 20 µM | [15] 0.00106 µM
not listed: [3] | [5] | [16]
inactive: all other assays above

CCCCOCN(C(=O)CCl)c1c(CC)cccc1CC
inactive: [1] | [3] | [4] | [5] | [8] | [11]
active: [2] 5.21 µM | [6] 4.32 µM | [15] 6.4 µM | [10] 5.42 µM

Clc1cccc(C(Cl)(Cl)Cl)n1
active: [2] 20 µM | [15] 3.97 µM
inactive: [3] | [5] | [6] | [7] | [8] | [10] | [11]

CC(C)NC(=O)N1CC(=O)N(c2cc(Cl)cc(Cl)c2)C1=O
active: [2] 8.11 µM | [3] 20 µM | [15] 20 µM | [9] 20 µM | [10] 74.4 µM
inactive: [1] | [4] | [6] | [8] | [11]

CCSC(=O)N1CCCCCC1
active: [9] 2.28 µM
inactive: [2] | [6] | [15] | [8] | [10] | [11]

COC(=O)N(C(=O)N1CO[C@@]2(C(=O)OC)Cc3cc(Cl)ccc3C2=N1)c1ccc(OC(F)(F)F)cc1
active: [2] 2.46 µM | [3] 0.449 µM | [10] 1.57 µM | [11] 1.21 µM
inactive: [4] | [6] | [7] | [8]

CSC(=O)c1c(C(F)F)nc(C(F)(F)F)c(C(=O)SC)c1CC(C)C
active: [2] 5.31 µM | [9] 2.11 µM | [10] 9.65 µM
inactive: [3] | [4] | [5] | [6] | [7] | [8] | [11]

Nc1cnn(-c2ccccc2)c(=O)c1Cl
inactive: [1] | [4] | [6] | [15] | [9] | [10]
active: [2] 5.67 µM | [3] 9.27 µM

CC(C)N1C(=O)c2ccccc2NS1(=O)=O
inactive: [2] | [3] | [4] | [5] | [7] | [8] | [10]

N#Cc1c[nH]cc1-c1cccc2c1OC(F)(F)O2
inactive: [4] | [6]
active: [2] 0.9 µM | [3] 0.554 µM | [9] 5.4 µM | [10] 4.19 µM

Cc1ccc(N=CN(C)C=Nc2ccc(C)cc2C)c(C)c1
inactive: [1] | [3] | [4] | [5] | [6] | [8]
active: [15] 1.9 µM | [10] 27.5 µM

CCN(CC)C(=O)C(C)Oc1cccc2ccccc12 (stereo not drawn)
active: [2] 3.97 µM | [13] 26.3 µM | [3] 4.15 µM | [16] 87.8 µM | [9] 0.317 µM
inactive: [4] | [6] | [14] | [10]

N#Cc1c(Cl)cccc1Cl
inactive: [4] | [5] | [6] | [7] | [8] | [10] | [11]
active: [9] 4.85 µM

CS(=O)(=O)c1cc(C(F)(F)F)ccc1C(=O)c1cnoc1C1CC1
inactive: [2] | [3] | [4] | [5] | [6] | [15] | [7] | [8] | [10]

CC(C)(C)C(=O)C(Oc1ccc(Cl)cc1)n1cncn1 (stereo not drawn)
inactive: [1] | [4] | [6] | [14] | [7]
active: [2] 3.97 µM | [3] 12.4 µM | [10] 17.4 µM | [11] 0.434 µM

Cc1nc(N(C)C)nc(OC(=O)N(C)C)c1C
active: [2] 4.32 µM | [3] 3.8 µM | [9] 3.94 µM | [11] 5.6 µM
inactive: [1] | [4] | [6] | [7] | [8] | [10]
